Inconclusive results are not listed. Where a call stands in place of a potency, no number is given. The source made the active and inactive calls. Calls follow the shape of the dose curve; as a rule, active = well fitted inhibition curve with a large enough effect; inconclusive = small, poorly fitted or top-dose-only effect; inactive = no such curve, though single readings can be large or run the other way.

Sequence of Cytochrome P450 3A7 (Homo sapiens) (P24462 whole entry, looked up): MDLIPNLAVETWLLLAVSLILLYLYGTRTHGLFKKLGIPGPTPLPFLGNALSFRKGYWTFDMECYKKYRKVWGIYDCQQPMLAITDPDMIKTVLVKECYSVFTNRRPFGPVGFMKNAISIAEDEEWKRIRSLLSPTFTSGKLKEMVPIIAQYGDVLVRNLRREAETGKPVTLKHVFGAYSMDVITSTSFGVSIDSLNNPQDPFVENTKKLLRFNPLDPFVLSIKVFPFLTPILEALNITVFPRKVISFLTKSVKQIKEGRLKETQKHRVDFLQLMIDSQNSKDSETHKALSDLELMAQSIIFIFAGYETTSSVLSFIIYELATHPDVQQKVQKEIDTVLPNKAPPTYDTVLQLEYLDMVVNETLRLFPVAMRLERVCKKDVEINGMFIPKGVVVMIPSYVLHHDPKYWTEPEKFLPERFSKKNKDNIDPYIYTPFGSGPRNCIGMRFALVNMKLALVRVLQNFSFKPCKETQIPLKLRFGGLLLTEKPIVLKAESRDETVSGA

The assay has as its target Cytochrome P450 3A7 (Homo sapiens) (UniProt P24462). Description: Cytochrome P450 family 3 subfamily A member 7 (CYP3A7) small molecule antagonists: luciferase biochemical qHTS assay (AID 1963596). Also: nearly all actives have a fitted effect of over 40% in size. Conditions: P450-Glo CYP3A7 enzyme luminescence, 1 h; series mostly up to 57.4 µM. The method, boiled down:
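P450-Glo luminescent assay: CYP3A7 enzyme converts a proluciferin substrate to luciferin, detected by luciferase reagent; light proportional to activity. Compounds in DMSO preincubated 10 min with enzyme-substrate mix at room temperature, then NADPH regeneration added for 1 h.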
(Quantitative high-throughput screening tests each substance at several concentrations.)
For `NC(=O)c1ncn(C2OC(CO)C(O)C2O)n1` (stereo not given), the Potency entry was “inactive”. The entry for `OC[C@@H](O)C(O)[C@@H](O)CO` (stereo not given in full) is “inactive”; for `O=S(O)CO` it is “inactive”; for `O=C1CC[C@H](C(=O)O)N1` it is “inactive”.

For `COc1ccc(NC(=O)c2ccc(C(=N)N(C)C)cc2)c(C(=O)Nc2ccc(Cl)cn2)c1`, the Potency result is “inactive”. The entry for `Nc1ncnc2c1c(-c1ccc(Cl)cc1)nn2-c1cccc(-c2cnnn2Cc2cccc(-c3ccccc3)c2)c1` is “inactive”; for `CN1C(=O)OC(C)(C)C1=O` it is “inactive”. The entry for `CCCCC(=O)O` is “inactive”; for `COC(=O)c1cc(S(C)(=O)=O)ccc1OC` it is “inactive”; for `Fc1ccc(-c2nc(-c3c(F)cccc3F)[nH]c2-c2ccncc2)cc1` it is “inactive”. The entry for `CC1(C)[C@H]2C[C@H](C/C=C\CCCC(=O)O)[C@@H](NC(=O)c3csc4ccc(O)cc34)[C@@H]1C2` is “inactive”; for `Cc1c(C)c2c(c(C)c1OC(=O)CCC(=O)O)CC[C@@](C)(CCC[C@H](C)CCC[C@H](C)CCCC(C)C)O2` it is “inactive”; for `O=C(Nc1ccc(Br)cc1)c1cc(Br)c(Br)s1` it is “inactive”. `CCOC(=O)c1ccc(Nc2nc3nonc3nc2Nc2cccc(C)c2C)cc1`: the Potency result is “inactive”. The entry for `COc1cc(C(=O)NC(c2ccccc2Cl)c2cc(Cl)c3cccnc3c2O)cc(OC)c1OC` (stereo not given) is “inactive”; for `C=C(C)[C@H]1CC=C(C)CC1` it is “inactive”. The entry for `C=Cc1ccccc1` is “inactive”; for `C/C=C/C=C/C(=O)O` it is “inactive”; for `Cc1ccc(CNC(=O)C2CCN(S(=O)(=O)c3c(C)noc3/C=C/c3ccccc3F)CC2)o1` it is “inactive”. The entry for `O=C(OCCO)c1ccccc1O` is “inactive”; for `CCCC(CCC)C(N)=O` it is “inactive”; for `NC(=O)C[C@H](N)C(=O)O` it is “inactive”. `CC1(C)Oc2ncnc(N)c2N=C1c1ccc(C23CCC(CC(=O)O)(CC2)CC3)cc1`: the Potency result is “inactive”. On to `OCC=Cc1ccccc1`, for which the Potency result was “inactive”.

As to `CC1(C#N)CCN(c2c(C(=O)N3CCC(C(=O)C4CC4)CC3)cnc3ccc(F)cc23)CC1`, the Potency entry is “inactive”. The entry for `COC(=O)c1ccccc1O` is “inactive”. Regarding `O=C(O)CN(CC(=O)O)Cc1cc2c(-c3ccccc3C(=O)O)c3cc(CN(CC(=O)O)CC(=O)O)c(=O)cc-3oc2cc1O`, the Potency result is “inactive”. For the compound `O=C1CSc2ccccc2N1Cc1cccc(C(F)(F)F)c1`, the Potency result is “inactive”.

Turning to `CC(=O)Oc1cc(C(F)(F)F)ccc1C(=O)O`, the Potency result is “inactive”. The entry for `COc1ccc(NC(=O)Cn2ccn(-c3ccc(C)c(C)c3)c(=O)c2=O)cc1Cl` is “inactive”; for `CCOC(=O)N1c2ccc(C(F)(F)F)cc2C(N(Cc2cc(C(F)(F)F)cc(C(F)(F)F)c2)C(=O)OC)CC1CC` (stereo not given) it is “inactive”; for `O=C(Nc1cccc(Cl)c1)Nc1ccccc1OCc1cc(=O)n2ccccc2n1` it is “inactive”.

On to `CCn1nnnc1NCc1ccc(C(C)C)cc1`, for which the Potency result was “inactive”. The entry for `Cc1ccc(C(=O)c2cn(CC(=O)Nc3ccc4c(c3)OCCO4)c3nc(C)ccc3c2=O)cc1` is “inactive”; for `COc1ccc(C#Cc2ccc(C(=O)N3CCC[C@@H](O)C3)c(F)c2)cc1` it is “inactive”. The entry for `COc1ccc(-c2n[nH]c3c2cnc2cc(OC)c(OC)cc23)cc1` is “inactive”; for `CC(C)c1cccc(O)c(=O)c1` it is “inactive”; for `C[C@H](O)CN(C)C` it is “inactive”. The entry for `NCC1OC(OC2C(N)CC(N)C(OC3OC(CO)C(O)C(N)C3O)C2O)C(N)CC1O` (stereo not given) is “inactive”; for `CC(=O)O[C@@H]1C(=O)O[C@@H]2[C@H]1OC(=O)[C@@H]2OC(C)=O` it is “inactive”.

Values taken from PubChem BioAssay (NCATS).
